The full list was thinned out, with hits kept by preference.
Artemis inh – blocks endonuclease activity of human Artemis; Q96SD1; recombinant Artemis, quenched FAM hairpin cleavage fluorescence; inhibition, % at 10 µM; 30,000 tested, 0.78% active;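 active means at 10 µM dose, at least 30% inhibition, measured as corrected fluorescence normalized to stimulator and neutral control wells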
* marks the source's active call; other numbers are inactive results.

Screening O=C(CSc1nnc(Cc2ccccc2)o1)Nc1ccc2c(c1)OCO2 returned Artemis inh -2.
`CCCN(CC1CC1)c1nc(N)c2c(N)nc(OC)cc2c1C#N` gave Artemis inh 49*.
For CSc1cc(-c2ccc(Cl)cc2)c(C(=O)N2CCCC2)s1 the results were Artemis inh 16.
For CC(C)(C)Nc1nc(NN)nc(NC(C)(C)C)n1 the results were Artemis inh 43*.
For O=C(N/N=C\c1ccc(Cl)s1)c1cccs1 the results were Artemis inh 1.
For O=C(Nc1nc(=S)ss1)c1c(F)cccc1F the results were Artemis inh -4.
COc1ccc(C2CC(c3ccc(Cl)cc3)Nc3nc(NC(=O)c4ccco4)nn32)cc1 (centres undefined) was read as Artemis inh 54*.
`CCCSc1nc2sc3c(c2c(=O)[nH]1)CCN(Cc1ccccc1)C3` gave Artemis inh 21.
`CS(=O)(=O)N(CC(=O)N/N=C/c1cccs1)c1cccc(Cl)c1Cl` gave Artemis inh -8.
`Cc1cc(NS(=O)(=O)c2ccc(NC(NC(=O)C(C(F)(F)F)C(F)(F)F)(C(F)(F)F)C(F)(F)F)cc2)no1` gave Artemis inh -3.
For COc1ccc(OC)c(-n2c(C)ccc2-c2ccc(S(C)(=O)=O)cc2)c1 the results were Artemis inh 7.
Screening COc1cccc(-c2nnc(SCC(=O)N3CCOCC3)o2)c1 returned Artemis inh 2.
Screening COc1cccc(/C=N/Nc2nc(Nc3ccccc3)nc(-n3nc(C)cc3C)n2)c1O returned Artemis inh 96*.
For Cc1ccc(/C=N\NC(=O)C2COc3cc4ccccc4cc3O2)o1 (centres undefined) the results were Artemis inh 4.
For Brc1ccc2nc3c(n2c1)CCCC3 the results were Artemis inh 2.
`CCOC(=O)C(=O)/C(=C\N(C)C)c1onc(-c2c(Cl)cccc2Cl)c1C(=O)OC` gave Artemis inh -1.
For CC(C)NC(=O)c1ccc(OC2CSC2)cc1 the results were Artemis inh 2.
Screening CCCc1cc2c(cc1NC(=O)c1ccc(C)cc1)OCO2 returned Artemis inh -2.
COc1ccc(-c2c(C#N)c(SCC(=O)Nc3ccccc3)nc3c2CCCC3)cc1 was read as Artemis inh 12.
COc1ccc(OC)c(S(=O)(=O)NCC2CCCO2)c1 (centres undefined) was read as Artemis inh 45*.
CSc1nnc(-c2sc3cc(C(F)(F)F)cnc3c2-c2ccccc2)n1C was read as Artemis inh -1.
For COc1cc2ccccc2cc1C(=O)Nc1cccnc1 the results were Artemis inh -1.
Cc1cccc2cc(=O)[nH]c(C)c12 was read as Artemis inh -3.
Screening CC(=O)N1CCc2cc(S(=O)(=O)CCC(=O)Nc3c(C)n(C)n(-c4ccccc4)c3=O)ccc21 returned Artemis inh 8.
For Cc1cc(S(=O)(=O)Nc2nc(CN3CCOCC3)nc3sc4c(c23)CCCC4)ccc1F the results were Artemis inh -6.
For Cc1oc2c(c1C(=O)c1ccc(Cl)cc1)C(=O)C(=O)c1ccccc1-2 the results were Artemis inh 50*.
`COc1ccc2nc(NC(=O)C3CCN(S(=O)(=O)c4cnc[nH]4)CC3)sc2c1` gave Artemis inh 4.
Screening COCCNC(=O)C(OC(=O)CC1Sc2ccccc2NC1=O)c1ccccc1 (centres undefined) returned Artemis inh -3.
For O=C(Cc1ccsc1-c1ccccc1)NO the results were Artemis inh 64*.
Screening CCn1ncc([N+](=O)[O-])c1C(=O)N1CCCC1 returned Artemis inh -1.
`c1ccc(CSc2nnc(-c3sccc3-n3cccc3)o2)cc1` gave Artemis inh 6.
`Cc1ccc(N=Nc2c(N)[nH]n3c(=O)cc(-c4ccccc4)nc23)cc1` gave Artemis inh 48*.
`CCc1nc(C)c(C#N)c2cc(OC)c(OC)cc12` gave Artemis inh 4.
Screening CCCCn1nnnc1SCC(=O)NCc1ccco1 returned Artemis inh -4.
CCC(=O)Nc1cc(C)c(NC(=O)c2ccccc2OC)cn1 was read as Artemis inh -5.
For O=C(c1ccccc1)c1nn(-c2ccccc2)c(=O)cc1C(F)(F)F the results were Artemis inh -4.
`CC(C)N(CCNC(=O)C1CCC(=O)N1Cc1ccc(F)cc1)Cc1ccccc1` (centres undefined) gave Artemis inh -4.
Screening Cc1cc(NS(=O)(=O)c2ccc(NC(=O)CCc3ccccc3)cc2)no1 returned Artemis inh 2.
For Cc1cc(C)c2cc(CN(CCO)Cc3nnnn3Cc3ccc(F)cc3)c(=O)[nH]c2c1 the results were Artemis inh 1.
`O=C(Cn1cnc2c(cnn2-c2ccc(F)cc2)c1=O)OCc1ccccc1` gave Artemis inh -1.
For CCCCC(=O)Nc1ccc(N2CCCC2)cc1 the results were Artemis inh 44*.
`C=CCn1c(SCC(=O)N2CCc3ccccc3C2)nc2sc(C)cc2c1=O` gave Artemis inh 13.
`Cc1cc(C)n(-c2nc(NCCO)c3c4c(sc3n2)CCCC4)n1` gave Artemis inh -2.
Screening O=c1c2ccccc2nc(-c2ccco2)n1/N=C/c1ccccc1O returned Artemis inh -2.
For O=C(c1ccc(-c2nnc(Nc3ccccc3)c3ccccc23)cc1)N1C[C@H]2C[C@H](C1)c1cccc(=O)n1C2 the results were Artemis inh 6.
O=C(Nc1cccc(C(F)(F)F)c1)c1ccc2nc(-c3ccco3)c(-c3ccco3)nc2c1 was read as Artemis inh 42*.
For Cc1cc(C)n(-c2nc(C)nc(NCc3ccccc3)n2)n1 the results were Artemis inh -2.
Screening CCC(c1nnnn1Cc1ccco1)N(CCc1ccccc1)Cc1cc2cc(C)ccc2[nH]c1=O (centres undefined) returned Artemis inh 14.
CCN(CC)CCN1C(=O)C(=O)/C(=C(/O)c2ccc(OC)cc2)C1c1ccco1 (centres undefined) was read as Artemis inh -2.
For Oc1ccc(Cl)cc1C(C#Cc1ccccc1)N1CCOCC1 (centres undefined) the results were Artemis inh 1.
`O=C1c2ccccc2C(=O)c2c1ccc(C(=O)N1CCCCC1)c2NCCO` gave Artemis inh 2.
Screening CC(C)(C)C1CCc2c(sc(NC(=O)c3cccs3)c2C(=O)N2CCCCC2)C1 (centres undefined) returned Artemis inh -4.
O=C(NC1CCCCC1)C1CC=CCC1C(=O)OCC(Cl)=C(Cl)Cl (centres undefined) was read as Artemis inh 6.
For COc1cc2c(C#N)c(N3CCN(c4ccccc4OC)CC3)nc(N)c2c(N)n1 the results were Artemis inh 45*.
`CCC(=O)Nc1ccc2oc(-c3ccccc3Br)nc2c1` gave Artemis inh -3.
Screening O=C(Oc1ccc([N+](=O)[O-])cc1)c1cc(-c2ccccc2)nc2ccccc12 returned Artemis inh -1.
Nc1ccnc(C(F)(F)F)c1C(=O)c1ccccc1 was read as Artemis inh -20.
`CCOC(=O)Nc1ccc2c(c1)Sc1ccccc1N2C(=O)CCN1CCOCC1` gave Artemis inh -3.
Cc1cc(C)n(-c2nc(NCCCO)c3c4c(sc3n2)CCCC4)n1 was read as Artemis inh 33*.

Screens deposited in PubChem by Sanford-Burnham Center for Chemical Genomics.
